# Laboratory results as given in PubChem BioAssay AID492956 (The Scripps Research Institute Molecular Screening Center, 2010).
# The whole screen tested about 340,000 compounds, of which about 3,300 (0.97%) were called active. The sample as a whole holds a higher share of actives than the screen did. Values without a mark were called inactive.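 The calls were made as follows: active = inhibition above the mean over all tested compounds plus 3 SD (cut at about 30% in these data); inactive = the rest.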
# Biological target: Platelet-activating factor acetylhydrolase 2, cytoplasmic (Homo sapiens) (UniProt Q99487)
# Test: PAFAH2 enzyme inhibitors, primary screen, biochemical, fluorescence polarization, human (AID 492956);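 also: inhibitors block probe labeling of enzyme so polarization drops; 0% = enzyme with DMSO and 100% = wells lacking PAFAH2 protein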
# Conditions: recombinant PAFAH2, FP-rhodamine activity probe, at 3.39 µM, stronger effect = higher value
row,SMILES,inhibition
1,Cc1cc(C)n2nc(C(=O)OCC(=O)N(CCC#N)c3ccc(F)cc3)nc2n1,-0.66%
2,Cc1ccc2[nH]c(=O)c(CN(C)S(=O)(=O)c3cccc4nonc34)cc2c1,-8.49%
3,O=C(NCCS(=O)(=O)N1CCN(c2ccccc2F)CC1)c1ccc(Br)o1,-0.55%
4,O=C(Nc1ccc(C2CC2(Cl)Cl)cc1)c1cccc([N+](=O)[O-])c1 (stereo not given),-4.09%
5,O=c1cc(O)c(-c2cccc(C(F)(F)F)c2)c(Cl)[nH]1,-1.33%
6,O=C(COC(=O)c1cccc(Cl)c1)NC1CCCCCCC1,82.5% (active)
7,CCCCNS(=O)(=O)c1ccc2nc(SCC(=O)Nc3cc(C)cc(C)c3)[nH]c2c1,-16.9%
8,O=C(C1CCN(Cc2ccc(Cl)cc2)CC1)N1CCN(Cc2ccc3c(c2)OCO3)CC1,2.96%
9,COc1ccc(OC)c(/C=N/NC(=O)c2ccc[n+](CC(=O)c3ccccc3)c2)c1,-2.42%
10,O=[N+]([O-])c1ccc(N2CCOCC2)cc1,6.57%
11,O=C1NCC(c2ccccc2)(c2ccccc2)C(=O)N1,-5.72%
12,CC(C)CNC(=O)COC(=O)/C=C/c1ccco1,69% (active)
13,COc1cc(/C=C/C(=O)OCC(=O)NC(=O)NCc2ccccc2)ccc1OCC#N,-1.43%
14,O=C(c1cccnc1)N(c1cc2sc(=O)oc2c2ccccc12)S(=O)(=O)c1ccccc1,36.6% (active)
15,O=C(COC(=O)C12CC3CC(CC(O)(C3)C1)C2)NC12CC3CC(CC(C3)C1)C2,75.8% (active)
16,Cc1cccc(C(=O)OCC(=O)Nc2sc3c(c2C#N)CCC3)c1,3.15%
17,C[C@H](NC(=O)c1ccccc1Cl)C(=O)OCC(=O)N1CCN(c2ccccc2)CC1,-2.12%
18,CCOc1c(OC)cccc1C(=O)NCC1(c2ccccc2)CCCC1,-1.33%
19,Cc1cccc(C)c1NC(=O)CN1C(=O)C(C)Oc2ccccc21 (stereo not given),4.2%
20,COc1ccc(C(CC(=O)N2CCN(c3ccccc3)CC2)c2c(O)cc(OC)cc2OC)cc1 (stereo not given),1.97%
21,C=C1c2cccc(OC)c2O[C@H](C(=O)OCC)[C@@H]1CCCCCC,2.29%
22,O=C(OCC(=O)c1cccs1)C1=COCCO1,17.6%
23,O=C(COC(=O)c1n[nH]c2ccccc12)NCc1ccccc1,35.5% (active)

row,SMILES,inhibition
1,O=C(CN1CCc2ccccc2C1)Nc1cccc(S(=O)(=O)N2CCOCC2)c1,5.27%
2,O=C1CCc2cc(S(=O)(=O)N3CCC(C(=O)NCc4ccccc4Cl)CC3)ccc2N1,7.4%
3,COc1ccc(/C=C/C(=O)OCC(=O)NCc2cccs2)cc1OC,49.4% (active)
4,COc1ccc(N(Cc2cc3ccc(C)cc3[nH]c2=O)S(=O)(=O)c2ccccc2)cc1,1.35%
5,CCOC(=O)C(=CNNc1ccsc1C(=O)OC)C(=O)OCC,-1.37%
6,O=C(Nc1cccc2c1CCCC2)C1CCN(C(=O)NC2CCCCC2)CC1,-4.67%
7,COc1cccc(NC(=O)COc2cc(C)cc3oc(=O)cc(C)c23)c1,-3.3%
8,C/C=C/C(=O)OCC(=O)Nc1ccc(F)cc1Cl,26%
9,O=c1oc2ccccc2c(NC2CCCCC2)c1NS(=O)(=O)c1ccc(Cl)cc1,5.54%
10,CCN(C(=O)COC(=O)c1sccc1C)c1c(N)n(Cc2ccccc2)c(=O)[nH]c1=O,-2.58%
11,O=C(Cc1ccc([N+](=O)[O-])cc1)Nc1ccc(C(=O)N2CCOCC2)cc1,1.43%
12,Cc1cc(C(=O)N2CCN(c3ccccn3)CC2)c(C)o1,-1.14%
13,CCCNC(=O)CCc1c(C)nc2c(c(C)nn2-c2ccc(C)cc2)c1C,-8.03%
14,CCOC(=O)CCCN1CC(O)=C(c2nc3ccccc3s2)C1=N,34.8% (active)
15,COc1ccc(Cc2nc3ccc(C(=O)N4CCC(N(C)C)C4)cc3o2)cc1 (stereo not given),1.02%
16,CC1=NC2(CCCc3c2no[n+]3[O-])N(O)C1(C)C (stereo not given),-4.68%
17,Cc1ccc2c(=O)oc(N(C)C)nc2c1,33% (active)
18,Cn1cccc1C(=O)OCC(=O)NCCc1ccccc1,12.9%
19,O=C(OCC(=O)N1CCCCCC1)c1ccc(Br)c(S(=O)(=O)N2CCOCC2)c1,8.68%
20,CC1=C(C(=O)OC2CCCCC2)C(c2ccccc2F)NC(=O)N1 (stereo not given),-4.88%
21,CN(CCc1ccccc1)C(=O)c1cccc(NC(=O)Cc2cccc(NC(=O)C3CCCN(C(=O)C4CCC4)C3)c2)c1 (stereo not given),-1.94%
22,COc1ccc(NC(=O)CS(=O)(=O)c2ccccc2)cc1,-6.64%
23,CC1(C)C2CC=C(/C=N/NC(=O)C3CC3)C1C2 (stereo not given),-2.63%

row,SMILES,inhibition
1,Cc1c(Cl)cnc(NC(=O)COC(=O)c2ccc(S(=O)(=O)NCc3ccco3)cc2)c1Cl,22.8%
2,CCCOc1ccc(NC(=O)CC2C(=O)N(C)C(=S)N2Cc2ccc3c(c2)OCO3)cc1 (stereo not given),-2.75%
3,COc1ccc(F)cc1C(=O)COC(=O)c1n[nH]c(=O)c2ccccc12,0.13%
4,O=C(OCC(=O)N1CCN(c2ccccc2)CC1)c1ccc([N+](=O)[O-])s1,35.3% (active)
5,COc1ccc(-c2nnc(SCC(=O)Nc3cccnc3Cl)n2C)cc1,0.74%
6,COc1ccc(O)c(C(=O)c2cnc3onc(C(C)C)c3c2)c1,-6.85%
7,Cc1ccc(Nc2c(F)c(F)c(F)c(F)c2C(=O)O)c(C)c1,4.36%
8,O=C(/C=C/c1cccs1)c1cc(Cl)ccc1OC(=O)N1CCOCC1,72.8% (active)
9,COc1cc(C(C)=O)ccc1OC(=O)CN1C(=O)c2ccccc2C1=O,1.95%
10,CCC(C)N1C(=S)SC(C)(C)C1N(O)C(=O)NC1CCCCC1 (stereo not given),0.18%
11,COc1ccccc1OCCCC(=O)Nc1ccc2c(c1)OCCO2,-0.62%
12,Cc1cc(C)cc(NC(=O)c2cccc(NC(=O)C3C4CC5OC(=O)C3C5C4)c2)c1 (stereo not given),6.12%
13,CCN(CC)CCCN1C(=O)C(=O)/C(=C(/O)c2c(C)nc3ccccn23)C1c1ccc(C)o1 (stereo not given),-8%
14,COc1cccc(CNC(=O)C2CCN(S(=O)(=O)c3cccc4cccnc34)CC2)c1,-7.61%
15,CCN1CCN(c2ccc(S(=O)(=O)N3CCCCC3)cc2NC(=O)Cc2c(Cl)cccc2Cl)CC1,12.9%
16,O=C(NCc1ccccc1)C1C(=O)N(Cc2ccccc2)C(=O)C1C1(O)CCCC1 (stereo not given),3.41%
17,O=C(O)/C=C/c1ccc(S(=O)(=O)N2CCCCCC2)cc1,0.61%
18,Cc1ccc(NC(=O)Cc2nc(COC(=O)C(C)NS(=O)(=O)c3ccc(C)cc3)cs2)cc1 (stereo not given),67.5% (active)
19,C=CCC(NCCCO)c1cccc(OC)c1OC (stereo not given),5.85%
20,CCN(CC)CCCNC(=O)c1ccc2c(=O)n(Cc3ccc4c(c3)OCO4)c(=S)[nH]c2c1,4.33%
21,CN(C)C(CNC(=O)CCCOc1ccccc1)c1ccco1 (stereo not given),1.39%
22,CC(OC(=O)CNC(=O)c1ccco1)C(=O)Nc1ccc(Cl)cn1 (stereo not given),-0.78%
23,CC(NC(=O)CN1CCN(Cc2ccc(Cl)cc2)C1=O)c1ccc2c(c1)OCCO2 (stereo not given),1.47%

row,SMILES,inhibition
1,COCCCN1C(=O)C(=O)/C(=C(/O)c2ccc(S(=O)(=O)N3CCOCC3)cc2)C1c1ccc(F)cc1 (stereo not given),1.52%
2,CCn1c(/C=N/NC(=O)c2ccc(OC)cc2)nc2ccccc21,41.7% (active)
3,CCOc1ccc2c(c1)cc(CN(C(=O)CC)C1CCCCC1)c1nnnn12,9.13%
4,CC(C)c1ccc(NC(=O)COC(=O)c2ccc(CN3CCCC3=O)cc2)cc1,85% (active)
5,COc1cc(NC(=O)COC(=O)c2cnc(C)cn2)c(C)cc1[N+](=O)[O-],4%
6,CCc1ccc(C2C(C#N)=C(N)N(N3CCOCC3)C3=C2C(=O)CC(C)(C)C3)s1 (stereo not given),0.28%
7,O=C(COC(=O)CNS(=O)(=O)c1ccccc1)NC12CC3CC(CC(C3)C1)C2,1.43%
8,COc1ccccc1N1CC(O)=C(c2nc3ccccc3s2)C1=N,33.6% (active)
9,CC(C)CNC(=O)COC(=O)/C=C/c1ccccc1[N+](=O)[O-],72.8% (active)
10,Cc1cc(C(=O)N/N=C/c2ccc(O)c([N+](=O)[O-])c2)c(C)n1-c1ccc(F)cc1,15.3%
11,COc1ccc(CCNC(=O)COC(=O)/C=C/c2cccs2)cc1OC,6.71%
12,O=C(COC(=O)c1ccccc1SCC(=O)NC1CCCCC1)NC1CCCCC1,59.5% (active)
13,CN(C)S(=O)(=O)c1cccc(NC(=O)COC(=O)c2cc(=O)[nH]c(=O)[nH]2)c1,0.25%
14,COc1cc(C(=O)OCC(=O)NC23CC4CC(CC(C4)C2)C3)cc(OC)c1OC,77.8% (active)
15,O=C(COC(=O)[C@H](Cc1ccccc1)NC(=O)c1cccs1)Nc1cc(F)ccc1F,4.42%
16,C/C(=N\NC(=O)c1ccc(C)cc1)C1C(=O)c2ccccc2C1=O,14.8%
17,CC(=O)Nc1ccc(N2C(=O)CCC2=O)cc1C,-0.05%
18,Cc1ccc(S(=O)(=O)N(C)C)cc1NC(=O)c1ccccc1Br,1.28%
19,COc1ccccc1NC(=O)N(O)C1(C#N)CCCCC1,17.2%
20,COc1cc(OC)c2c(-c3cccc(-c4cccc(N)c4)c3)cc(=O)oc2c1,4.97%
21,Cc1cnc(C(=O)OCC(=O)NCCCc2ccccc2)cn1,4.7%
